Assay results as given in ChEMBL document CHEMBL1961873, “Compounds: GSK PKIS; Assays: Nanosyn kinase panel” (2012).

What was measured:
[1] = target: Tyrosine-protein kinase CSK (Homo sapiens) (UniProt P41240); conditions: at 1 µM;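 note: each value is an averaged inhibition reading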
[2] = target: T1, Discoidin domain-containing receptor 2 (Homo sapiens) (UniProt Q16832); conditions: at 0.1 µM
T1 sequence (whole entry): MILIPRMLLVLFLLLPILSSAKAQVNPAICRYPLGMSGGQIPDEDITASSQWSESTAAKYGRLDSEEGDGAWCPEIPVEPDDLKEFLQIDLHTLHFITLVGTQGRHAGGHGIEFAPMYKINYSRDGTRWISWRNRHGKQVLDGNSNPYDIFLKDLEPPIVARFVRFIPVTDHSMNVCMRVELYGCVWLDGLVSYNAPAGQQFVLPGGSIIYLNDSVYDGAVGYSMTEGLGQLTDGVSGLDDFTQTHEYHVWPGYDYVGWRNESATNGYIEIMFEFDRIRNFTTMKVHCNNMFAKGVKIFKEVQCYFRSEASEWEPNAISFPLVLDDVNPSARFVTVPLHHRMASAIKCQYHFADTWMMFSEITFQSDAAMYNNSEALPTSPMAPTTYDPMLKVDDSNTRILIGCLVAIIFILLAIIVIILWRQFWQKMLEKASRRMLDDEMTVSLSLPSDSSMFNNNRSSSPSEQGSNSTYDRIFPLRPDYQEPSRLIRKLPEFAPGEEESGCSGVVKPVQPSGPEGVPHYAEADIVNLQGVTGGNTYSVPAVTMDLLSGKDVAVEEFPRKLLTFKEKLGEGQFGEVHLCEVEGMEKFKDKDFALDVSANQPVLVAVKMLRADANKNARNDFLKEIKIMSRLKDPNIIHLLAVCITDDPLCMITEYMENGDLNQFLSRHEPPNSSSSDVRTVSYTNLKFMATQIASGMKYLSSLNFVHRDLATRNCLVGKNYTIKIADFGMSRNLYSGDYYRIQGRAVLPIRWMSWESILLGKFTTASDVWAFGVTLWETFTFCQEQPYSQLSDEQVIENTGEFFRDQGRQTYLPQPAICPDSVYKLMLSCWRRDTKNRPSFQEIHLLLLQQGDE

[3] = target: T1, Discoidin domain-containing receptor 2 (Homo sapiens); conditions: at 1 µM
[4] = target: Epidermal growth factor receptor (Homo sapiens) (UniProt P00533); conditions: at 0.1 µM
[5] = target: Epidermal growth factor receptor (Homo sapiens) (UniProt P00533); conditions: at 1 µM
[6] = tested on: Epidermal growth factor receptor (Homo sapiens), P00533 [L858R]; conditions: at 0.1 µM
[7] = tested on: Epidermal growth factor receptor (Homo sapiens), P00533 [L858R]; conditions: at 1 µM
[8] = tested on: Epidermal growth factor receptor (Homo sapiens), P00533 [L861Q]; conditions: at 0.1 µM
[9] = tested on: Epidermal growth factor receptor (Homo sapiens), P00533 [L861Q]; conditions: at 1 µM
[10] = tested on: Epidermal growth factor receptor (Homo sapiens), P00533 [T790M]; conditions: at 0.1 µM
[11] = tested on: Epidermal growth factor receptor (Homo sapiens), P00533 [T790M]; conditions: at 1 µM
[12] = tested on: Epidermal growth factor receptor (Homo sapiens), P00533 [L858R,T790M]; conditions: at 0.1 µM
[13] = tested on: Epidermal growth factor receptor (Homo sapiens), P00533 [L858R,T790M]; conditions: at 1 µM
[14] = target: Ephrin type-A receptor 2 (Homo sapiens) (UniProt P29317); conditions: at 0.1 µM
[15] = target: Ephrin type-A receptor 2 (Homo sapiens) (UniProt P29317); conditions: at 1 µM
[16] = target: T2, Ephrin type-A receptor 3 (Homo sapiens) (UniProt P29320); conditions: at 0.1 µM
T2 sequence (whole entry): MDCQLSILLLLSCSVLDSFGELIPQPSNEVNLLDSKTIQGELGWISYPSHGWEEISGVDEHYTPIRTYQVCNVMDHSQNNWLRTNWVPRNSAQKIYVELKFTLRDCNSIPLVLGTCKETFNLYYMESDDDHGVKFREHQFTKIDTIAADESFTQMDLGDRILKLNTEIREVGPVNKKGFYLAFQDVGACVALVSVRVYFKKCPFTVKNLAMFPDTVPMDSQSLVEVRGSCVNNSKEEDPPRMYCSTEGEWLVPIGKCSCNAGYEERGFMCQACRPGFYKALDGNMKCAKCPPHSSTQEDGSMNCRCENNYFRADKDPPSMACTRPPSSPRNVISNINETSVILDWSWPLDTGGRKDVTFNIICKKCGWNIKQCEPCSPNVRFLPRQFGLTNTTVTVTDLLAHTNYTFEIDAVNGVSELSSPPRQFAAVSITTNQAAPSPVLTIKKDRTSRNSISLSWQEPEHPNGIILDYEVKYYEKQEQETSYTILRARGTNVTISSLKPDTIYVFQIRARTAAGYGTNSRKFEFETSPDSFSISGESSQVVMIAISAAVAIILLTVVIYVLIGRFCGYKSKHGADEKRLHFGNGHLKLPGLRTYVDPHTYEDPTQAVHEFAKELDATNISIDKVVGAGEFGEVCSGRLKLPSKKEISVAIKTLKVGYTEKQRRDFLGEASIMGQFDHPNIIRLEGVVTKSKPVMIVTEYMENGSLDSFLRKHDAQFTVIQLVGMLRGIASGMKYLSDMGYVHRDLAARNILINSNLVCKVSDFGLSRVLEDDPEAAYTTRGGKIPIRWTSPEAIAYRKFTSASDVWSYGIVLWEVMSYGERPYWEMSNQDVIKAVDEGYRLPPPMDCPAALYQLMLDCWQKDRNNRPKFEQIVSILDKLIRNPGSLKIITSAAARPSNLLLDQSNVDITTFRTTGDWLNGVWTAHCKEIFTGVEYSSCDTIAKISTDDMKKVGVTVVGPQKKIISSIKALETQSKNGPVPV

[17] = target: T2, Ephrin type-A receptor 3 (Homo sapiens); conditions: at 1 µM
[18] = target: Ephrin type-A receptor 4 (Homo sapiens) (UniProt P54764); conditions: at 0.1 µM
[19] = target: Ephrin type-A receptor 4 (Homo sapiens) (UniProt P54764); conditions: at 1 µM
[20] = target: T3, Ephrin type-B receptor 2 (Homo sapiens) (UniProt P29323); conditions: at 0.1 µM;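 note: reported as mean inhibition of EPHB2, from the GSK PKIS dataset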
T3 sequence (whole entry): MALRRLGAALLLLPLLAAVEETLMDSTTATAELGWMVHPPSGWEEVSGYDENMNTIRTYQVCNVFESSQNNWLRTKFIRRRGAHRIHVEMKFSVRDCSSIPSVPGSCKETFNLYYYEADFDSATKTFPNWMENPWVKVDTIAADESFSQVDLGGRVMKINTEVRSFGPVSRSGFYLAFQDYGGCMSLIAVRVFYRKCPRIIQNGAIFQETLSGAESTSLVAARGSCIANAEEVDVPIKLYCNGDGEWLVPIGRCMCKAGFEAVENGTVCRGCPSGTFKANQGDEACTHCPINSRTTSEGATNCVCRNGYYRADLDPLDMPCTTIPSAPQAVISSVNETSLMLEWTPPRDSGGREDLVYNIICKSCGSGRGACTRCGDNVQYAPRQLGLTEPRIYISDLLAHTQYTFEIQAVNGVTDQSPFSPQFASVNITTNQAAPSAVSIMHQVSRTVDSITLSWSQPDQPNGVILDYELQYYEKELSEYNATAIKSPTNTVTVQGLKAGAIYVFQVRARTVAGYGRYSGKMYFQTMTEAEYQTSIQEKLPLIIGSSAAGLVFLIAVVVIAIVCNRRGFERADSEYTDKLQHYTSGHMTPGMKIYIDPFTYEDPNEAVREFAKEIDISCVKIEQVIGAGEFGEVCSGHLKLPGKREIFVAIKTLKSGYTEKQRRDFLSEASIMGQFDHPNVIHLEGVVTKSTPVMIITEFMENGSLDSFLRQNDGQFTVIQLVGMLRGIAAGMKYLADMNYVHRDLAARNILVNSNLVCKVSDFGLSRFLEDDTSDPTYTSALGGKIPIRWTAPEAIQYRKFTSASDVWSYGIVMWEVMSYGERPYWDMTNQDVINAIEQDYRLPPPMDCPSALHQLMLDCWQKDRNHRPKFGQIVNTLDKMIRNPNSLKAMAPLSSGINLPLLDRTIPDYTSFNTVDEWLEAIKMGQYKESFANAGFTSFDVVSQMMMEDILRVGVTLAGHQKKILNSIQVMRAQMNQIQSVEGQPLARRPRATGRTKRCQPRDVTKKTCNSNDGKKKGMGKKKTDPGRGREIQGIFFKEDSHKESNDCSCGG

Sequence of Tyrosine-protein kinase CSK (Homo sapiens) (P41240 2-450 limits assumed): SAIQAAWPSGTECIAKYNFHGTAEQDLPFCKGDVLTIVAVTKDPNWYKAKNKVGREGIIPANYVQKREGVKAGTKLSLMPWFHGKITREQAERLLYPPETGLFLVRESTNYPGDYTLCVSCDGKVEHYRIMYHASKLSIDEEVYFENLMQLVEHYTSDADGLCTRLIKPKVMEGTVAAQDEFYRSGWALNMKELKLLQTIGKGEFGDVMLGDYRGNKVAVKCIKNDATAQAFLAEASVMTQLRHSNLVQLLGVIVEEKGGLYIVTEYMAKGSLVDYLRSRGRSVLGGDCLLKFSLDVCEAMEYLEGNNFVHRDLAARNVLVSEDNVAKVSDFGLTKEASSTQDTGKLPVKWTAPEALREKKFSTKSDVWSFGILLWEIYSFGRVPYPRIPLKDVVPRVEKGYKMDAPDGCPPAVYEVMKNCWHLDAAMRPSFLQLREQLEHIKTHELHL
Sequence of Ephrin type-A receptor 2 (Homo sapiens) (P29317 whole entry): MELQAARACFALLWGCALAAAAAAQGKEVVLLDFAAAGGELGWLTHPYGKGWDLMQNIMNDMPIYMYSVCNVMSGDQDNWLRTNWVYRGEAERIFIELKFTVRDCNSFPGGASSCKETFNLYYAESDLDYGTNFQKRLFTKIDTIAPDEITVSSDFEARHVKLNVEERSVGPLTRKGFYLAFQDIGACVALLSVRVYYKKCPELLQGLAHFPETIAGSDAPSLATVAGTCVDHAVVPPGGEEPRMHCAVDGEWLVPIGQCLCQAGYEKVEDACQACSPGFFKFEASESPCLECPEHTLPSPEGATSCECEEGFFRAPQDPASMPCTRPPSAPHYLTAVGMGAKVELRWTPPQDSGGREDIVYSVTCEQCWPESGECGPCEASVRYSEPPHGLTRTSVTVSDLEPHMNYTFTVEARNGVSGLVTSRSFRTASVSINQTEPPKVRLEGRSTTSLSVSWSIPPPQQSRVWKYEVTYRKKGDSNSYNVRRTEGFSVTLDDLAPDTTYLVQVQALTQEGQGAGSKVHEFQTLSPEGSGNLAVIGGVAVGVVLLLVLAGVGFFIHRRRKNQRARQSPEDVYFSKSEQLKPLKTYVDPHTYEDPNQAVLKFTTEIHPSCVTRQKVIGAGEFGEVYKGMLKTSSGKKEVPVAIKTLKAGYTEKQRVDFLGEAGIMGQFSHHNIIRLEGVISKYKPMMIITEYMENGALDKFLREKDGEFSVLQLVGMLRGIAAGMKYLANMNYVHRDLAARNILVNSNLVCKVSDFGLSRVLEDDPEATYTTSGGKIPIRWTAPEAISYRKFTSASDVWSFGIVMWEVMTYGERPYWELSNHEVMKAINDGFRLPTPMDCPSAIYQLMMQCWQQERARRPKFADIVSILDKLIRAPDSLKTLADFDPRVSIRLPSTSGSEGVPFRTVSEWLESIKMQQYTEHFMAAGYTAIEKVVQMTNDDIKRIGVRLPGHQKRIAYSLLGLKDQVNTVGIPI
Sequence of Epidermal growth factor receptor (Homo sapiens), P00533 [L858R,T790M] (P00533 whole entry T790M/L858R, looked up): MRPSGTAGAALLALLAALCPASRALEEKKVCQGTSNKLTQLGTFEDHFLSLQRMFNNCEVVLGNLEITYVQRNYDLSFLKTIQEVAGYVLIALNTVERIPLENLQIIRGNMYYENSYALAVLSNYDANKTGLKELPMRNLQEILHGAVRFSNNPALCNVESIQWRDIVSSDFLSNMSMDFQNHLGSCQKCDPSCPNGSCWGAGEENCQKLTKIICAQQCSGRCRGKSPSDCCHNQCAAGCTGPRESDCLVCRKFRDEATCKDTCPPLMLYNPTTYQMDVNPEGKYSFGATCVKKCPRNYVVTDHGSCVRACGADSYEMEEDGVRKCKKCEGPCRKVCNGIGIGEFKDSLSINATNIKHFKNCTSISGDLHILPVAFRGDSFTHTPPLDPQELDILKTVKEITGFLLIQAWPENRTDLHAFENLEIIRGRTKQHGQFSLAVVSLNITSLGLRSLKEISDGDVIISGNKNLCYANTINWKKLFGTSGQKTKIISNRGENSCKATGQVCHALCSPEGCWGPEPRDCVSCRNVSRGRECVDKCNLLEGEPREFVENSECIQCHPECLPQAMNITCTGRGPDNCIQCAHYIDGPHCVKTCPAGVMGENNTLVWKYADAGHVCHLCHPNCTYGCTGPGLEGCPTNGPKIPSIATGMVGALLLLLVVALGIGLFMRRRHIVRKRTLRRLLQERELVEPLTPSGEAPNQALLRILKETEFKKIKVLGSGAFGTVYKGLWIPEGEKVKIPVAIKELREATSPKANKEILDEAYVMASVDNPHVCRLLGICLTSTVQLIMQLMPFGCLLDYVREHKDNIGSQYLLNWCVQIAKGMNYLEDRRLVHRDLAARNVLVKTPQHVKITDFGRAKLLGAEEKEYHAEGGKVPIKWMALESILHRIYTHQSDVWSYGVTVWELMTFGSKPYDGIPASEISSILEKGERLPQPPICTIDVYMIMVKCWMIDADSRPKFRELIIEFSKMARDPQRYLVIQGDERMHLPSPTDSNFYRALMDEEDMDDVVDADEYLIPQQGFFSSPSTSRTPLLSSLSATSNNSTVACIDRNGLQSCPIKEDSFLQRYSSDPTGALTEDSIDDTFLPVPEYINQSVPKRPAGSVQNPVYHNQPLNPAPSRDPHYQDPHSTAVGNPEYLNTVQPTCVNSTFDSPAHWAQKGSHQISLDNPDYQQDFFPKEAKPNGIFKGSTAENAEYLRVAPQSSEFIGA
Sequence of Epidermal growth factor receptor (Homo sapiens) (P00533 whole entry): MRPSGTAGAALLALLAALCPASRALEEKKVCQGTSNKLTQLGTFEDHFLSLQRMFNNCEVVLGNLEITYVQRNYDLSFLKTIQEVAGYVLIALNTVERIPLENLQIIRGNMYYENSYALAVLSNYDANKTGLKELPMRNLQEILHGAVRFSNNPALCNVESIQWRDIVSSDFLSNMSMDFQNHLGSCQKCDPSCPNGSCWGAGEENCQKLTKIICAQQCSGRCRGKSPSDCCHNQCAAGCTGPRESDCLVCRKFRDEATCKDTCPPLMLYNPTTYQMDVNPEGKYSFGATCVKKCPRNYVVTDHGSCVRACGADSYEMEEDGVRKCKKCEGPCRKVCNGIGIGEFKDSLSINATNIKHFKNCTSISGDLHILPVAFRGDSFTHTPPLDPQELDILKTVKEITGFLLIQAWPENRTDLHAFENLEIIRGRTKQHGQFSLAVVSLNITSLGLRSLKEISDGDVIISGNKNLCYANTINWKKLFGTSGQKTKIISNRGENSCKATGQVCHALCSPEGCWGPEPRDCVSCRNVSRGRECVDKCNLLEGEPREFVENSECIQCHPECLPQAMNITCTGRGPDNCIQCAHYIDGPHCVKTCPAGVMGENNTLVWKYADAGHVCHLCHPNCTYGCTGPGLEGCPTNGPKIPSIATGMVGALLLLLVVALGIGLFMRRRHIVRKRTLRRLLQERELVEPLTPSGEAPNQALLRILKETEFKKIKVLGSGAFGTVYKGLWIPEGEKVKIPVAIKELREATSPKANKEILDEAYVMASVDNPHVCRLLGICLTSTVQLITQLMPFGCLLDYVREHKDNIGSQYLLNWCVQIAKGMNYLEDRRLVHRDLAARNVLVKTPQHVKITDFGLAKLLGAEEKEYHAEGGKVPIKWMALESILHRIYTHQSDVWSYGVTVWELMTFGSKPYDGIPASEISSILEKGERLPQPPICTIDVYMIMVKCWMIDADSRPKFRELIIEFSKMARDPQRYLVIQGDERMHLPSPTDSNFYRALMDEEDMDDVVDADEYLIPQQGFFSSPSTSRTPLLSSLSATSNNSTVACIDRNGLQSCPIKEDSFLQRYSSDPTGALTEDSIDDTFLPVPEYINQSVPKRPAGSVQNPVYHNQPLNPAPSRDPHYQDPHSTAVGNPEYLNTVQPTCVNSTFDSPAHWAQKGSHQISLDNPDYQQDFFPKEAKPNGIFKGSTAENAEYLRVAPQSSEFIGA
Sequence of Epidermal growth factor receptor (Homo sapiens), P00533 [T790M] (P00533 whole entry T790M): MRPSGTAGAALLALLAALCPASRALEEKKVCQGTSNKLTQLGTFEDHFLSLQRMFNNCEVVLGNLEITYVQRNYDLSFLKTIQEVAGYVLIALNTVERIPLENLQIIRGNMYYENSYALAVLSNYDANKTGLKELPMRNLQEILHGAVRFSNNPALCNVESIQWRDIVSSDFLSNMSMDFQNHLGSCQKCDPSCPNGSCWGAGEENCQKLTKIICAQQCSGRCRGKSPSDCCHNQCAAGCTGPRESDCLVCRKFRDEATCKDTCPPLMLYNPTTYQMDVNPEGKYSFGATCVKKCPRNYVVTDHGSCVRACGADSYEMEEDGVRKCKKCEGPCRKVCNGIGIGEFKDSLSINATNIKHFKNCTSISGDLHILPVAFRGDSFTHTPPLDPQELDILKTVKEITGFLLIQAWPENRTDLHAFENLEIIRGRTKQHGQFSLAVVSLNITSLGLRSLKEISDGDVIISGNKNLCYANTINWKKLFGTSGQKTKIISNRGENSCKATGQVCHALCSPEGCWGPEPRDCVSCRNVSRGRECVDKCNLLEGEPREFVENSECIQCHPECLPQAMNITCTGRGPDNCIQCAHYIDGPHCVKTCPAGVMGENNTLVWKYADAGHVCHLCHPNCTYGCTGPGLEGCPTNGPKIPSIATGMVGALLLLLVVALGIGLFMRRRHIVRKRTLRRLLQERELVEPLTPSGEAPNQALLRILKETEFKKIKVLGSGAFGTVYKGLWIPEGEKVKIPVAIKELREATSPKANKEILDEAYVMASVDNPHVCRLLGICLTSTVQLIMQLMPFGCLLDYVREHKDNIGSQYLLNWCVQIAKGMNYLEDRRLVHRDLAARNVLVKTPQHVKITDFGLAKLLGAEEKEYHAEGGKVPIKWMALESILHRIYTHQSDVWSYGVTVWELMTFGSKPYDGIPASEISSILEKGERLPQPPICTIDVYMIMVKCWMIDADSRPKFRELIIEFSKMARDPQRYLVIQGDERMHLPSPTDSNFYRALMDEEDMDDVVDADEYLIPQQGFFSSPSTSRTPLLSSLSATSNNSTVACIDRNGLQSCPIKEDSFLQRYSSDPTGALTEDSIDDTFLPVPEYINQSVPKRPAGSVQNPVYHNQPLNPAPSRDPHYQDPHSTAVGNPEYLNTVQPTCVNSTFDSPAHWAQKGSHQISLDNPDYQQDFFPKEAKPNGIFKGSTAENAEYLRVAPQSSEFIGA

SMILES | inhibition [1] | inhibition [2] | inhibition [3] | inhibition [4] | inhibition [5] | inhibition [6] | inhibition [7] | inhibition [8] | inhibition [9] | inhibition [10] | inhibition [11] | inhibition [12] | inhibition [13] | inhibition [14] | inhibition [15] | inhibition [16] | inhibition [17] | inhibition [18] | inhibition [19] | inhibition [20]
Fc1ccc(-c2c(-c3ccncc3)nc3n2CCS3)cc1 | 5.05% | 0.56% | -0.39% | -4.84% | -0.06% | 3.61% | 22.2% | 1.81% | 1.46% | 1.14% | 1.49% | 2.41% | 2.54% | -5.85% | -4.53% | -0.6% | 0.35% | 6.26% | 8.11% | 1.66%
Clc1ccc(CNc2nccc(-c3cnn4ncccc34)n2)cc1 | 2.58% | 1.86% | 4.61% | 0.75% | 3.24% | 3.13% | 5.2% | -1.04% | 0.71% | 0.11% | -0.46% | 0.01% | 3.09% | 1.88% | 1.02% | 2.21% | 3.84% | 5.02% | 13% | 7.93%
c1ccc(-c2n[nH]cc2-c2ccnc(-c3ccc(OCCN4CCOCC4)cc3)c2)nc1 | -4.36% | 7.59% | 7.75% | 3.33% | 6.67% | -2.03% | -1.71% | -0.15% | -2.39% | -0.02% | -0.63% | 1.82% | -2.02% | 4.75% | 2.42% | -1.39% | -0.22% | -5.11% | -9.05% | 0.38%
C[C@@H](Oc1cc(-n2cnc3ccc(OCC4CCN(C)CC4)cc32)sc1C(N)=O)c1ccccc1Cl | 3.59% | 2.64% | 8.53% | 3.04% | 3.73% | 4.5% | 19.8% | 1.43% | 5.89% | 1.15% | 3.47% | -2.11% | 7.41% | 1.42% | 1.71% | 3.99% | 4.27% | 8.9% | 11.6% | 9.82%
NC(=O)c1cc(-c2ccncc2)cc(-c2ccccc2)c1N | 16.1% | 4.49% | 27.6% | 8.28% | 18% | 4.58% | 39.7% | 3.24% | 11.9% | 1.64% | 2.91% | 3.41% | 9.94% | 15.2% | 56.3% | 5.37% | 8.77% | 19.8% | 62.8% | 16.5%
c1ccc(Oc2ccc(Nc3ncc(-c4ccccc4)o3)cc2)cc1 | 1.07% | 0.51% | 0.6% | 1.92% | 3.79% | 1.22% | 0.93% | 1.49% | 3.06% | 0.57% | 0.24% | -0.18% | 4.16% | -2.63% | -2.48% | 2.07% | 2.91% | 4.49% | 4.79% | 7.5%
